PubChem BioAssay (Tox21)
Records with an inconclusive call do not appear. Entries that show only a call come without a potency. Some structures have more than one record in an assay (separate samples or runs), and their calls can disagree. Activity calls are given as the source filed them. Unless noted, calls come from the whole dose curve.

Tests used:
[1] = Nuclear factor erythroid 2-related factor 2/antioxidant responsive element (Nrf2/ARE) small molecule agonists: qHTS cell viability counter screen in human keratinocytes (AID 1919968; active = well fitted curve in the direction sought with a large enough effect in the repeat runs; an effect the other way counts as inactive or inconclusive; note: nearly all actives have a fitted effect of over 55% in size; note: potency is the fitted concentration of half-maximal effect)
Procedure, shortened: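 In human HaCaT keratinocytes stably expressing an ARE-driven luciferase, compound exposure lasted 23 h at 37 C under 5% CO2. Viable cells are quantified with a protease-based fluorogenic reagent (CellTiter-Fluor) read 1 h after addition.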

[2] = Nuclear factor erythroid 2-related factor 2/antioxidant responsive element (Nrf2/ARE) small molecule agonists: luciferase reporter gene qHTS assay in human keratinocytes (AID 1919969); note: nearly all actives have a fitted effect of over 35% in size
[3] = target: Gonadotropin-releasing hormone receptor (Homo sapiens) (UniProt P30968); assay: Human gonadotropin-releasing hormone receptor (GnRHR) small molecule agonists, calcium flux assay in GnRHR-HEK293 cells (AID 1920063); note: nearly all actives have a fitted effect of over 35% in size
Chain of Gonadotropin-releasing hormone receptor (Homo sapiens) (P30968 whole entry, looked up): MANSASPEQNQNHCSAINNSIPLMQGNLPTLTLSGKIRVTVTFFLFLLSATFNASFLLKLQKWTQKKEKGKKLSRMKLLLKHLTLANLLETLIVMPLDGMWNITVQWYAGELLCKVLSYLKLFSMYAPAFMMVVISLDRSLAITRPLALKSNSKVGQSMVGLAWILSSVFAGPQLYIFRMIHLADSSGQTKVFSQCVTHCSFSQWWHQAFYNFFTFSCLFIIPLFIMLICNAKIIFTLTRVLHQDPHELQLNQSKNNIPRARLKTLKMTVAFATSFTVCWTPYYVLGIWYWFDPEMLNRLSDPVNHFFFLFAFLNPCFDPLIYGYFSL
Procedure, shortened: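 Intracellular calcium rise is the read-out: engineered human GnRHR HEK293 cells, dye-loaded, are exposed to DMSO-dissolved compounds and fluorescence at Ex/Em 480/540 is tracked for 3 min.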

[4] = target: KiSS-1 receptor (Homo sapiens) (UniProt Q969F8); assay: Human kisspeptin (KISS1R) small molecule agonists, calcium flux assay in KISS1R-HEK293 cells (AID 1920064; active = well fitted curve in the direction sought with a large enough effect in the repeat runs; an effect the other way counts as inactive or inconclusive)
Chain of KiSS-1 receptor (Homo sapiens) (Q969F8 whole entry, looked up): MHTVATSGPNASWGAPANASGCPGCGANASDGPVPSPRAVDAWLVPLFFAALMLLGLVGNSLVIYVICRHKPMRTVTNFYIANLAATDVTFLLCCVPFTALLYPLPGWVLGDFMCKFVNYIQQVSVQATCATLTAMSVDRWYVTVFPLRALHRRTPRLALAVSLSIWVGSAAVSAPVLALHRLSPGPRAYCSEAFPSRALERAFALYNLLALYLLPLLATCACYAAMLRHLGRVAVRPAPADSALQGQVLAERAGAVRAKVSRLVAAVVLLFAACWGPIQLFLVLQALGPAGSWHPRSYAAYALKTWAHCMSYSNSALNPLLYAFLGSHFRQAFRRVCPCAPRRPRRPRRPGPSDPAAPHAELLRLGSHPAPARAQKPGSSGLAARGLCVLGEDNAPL
Procedure, shortened: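 Concentration-response testing used 15 concentrations in triplicate on human KISS1R-expressing HEK293 cells. Calcium-dependent fluorescence (Ex/Em 480/540) was followed kinetically for 3 min after compound transfer.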

[5] = G protein-coupled receptor (GPCR) small molecule agonists, calcium flux assay: HEK293 wild type cell line counter screen (AID 1920065)
Procedure, shortened: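 Fluorescence intensity signals activation. After overnight (18 h) culture and a 1 h calcium dye load at 37 C, compounds are added by pin tool and the plate read at 480/540 nm for 3 min in 1 s steps.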

[6] = p53 small molecule agonists, cell-based qHTS assay with human liver microsomes (AID 1963577);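 note: p53 response element beta-lactamase reporter cells with liver microsomes plus NADPH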
Procedure, shortened: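 HLM-supplemented p53RE-bla reporter assay: 16 h compound exposure at 37 C, microsomes and NADPH each 0.5 mg/mL final, read by fluorescence intensity.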

[7] = p53 small molecule agonists, cell-based qHTS assay with rat liver microsomes (AID 1963578)
Procedure, shortened: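 Quantitative HTS of the Tox21 10K library: p53RE-bla cells, rat liver microsomes plus NADPH at 0.5 mg/mL final each, 16 h at 37 C, beta-lactamase fluorescence detection.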

[8] = p53 small molecule agonists, cell-based qHTS assay with human liver microsomes: qHTS cell viability counter screen (AID 1963579); note: nearly all actives have a fitted effect of over 45% in size
Procedure, shortened: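 Viability of p53RE-bla cells is measured as CellTiter-Glo luminescence following a 16 h, 37 C incubation with compound, liver microsomes from human donors and NADPH.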

[9] = p53 small molecule agonists, cell-based qHTS assay: qHTS cell viability counter screen (AID 1963581); note: nearly all actives have a fitted effect of over 45% in size
Procedure, shortened: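 Luminescence from CellTiter-Glo, reflecting ATP content, serves as the cytotoxicity measure; it is taken after the 2 h reporter substrate step in HCT-116 p53RE-bla cells dosed for 16 h at 37 C.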

[10] = p53 small molecule agonists, cell-based qHTS assay (AID 1963582; active = well fitted activation curve with a large enough effect in the signal ratio in the repeat runs, not every such curve was filed as active; the % refers to the signal ratio)
Procedure, shortened: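 After plating, p53RE-bla cells sat 5 h in the incubator; compounds or DMSO vehicle were pinned in; a 16 h incubation at 37 C followed; FRET substrate was added and, 2 h later at RT, fluorescence was measured.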

[11] = target: 5-hydroxytryptamine receptor 2A (Homo sapiens) (UniProt P28223); assay: 5-hydroxytryptamine receptor 2A (HTR2A) small molecule antagonists, cell-based qHTS assay (AID 1963586); note: nearly all actives have a fitted effect of over 45% in size
Chain of 5-hydroxytryptamine receptor 2A (Homo sapiens) (P28223 whole entry, looked up): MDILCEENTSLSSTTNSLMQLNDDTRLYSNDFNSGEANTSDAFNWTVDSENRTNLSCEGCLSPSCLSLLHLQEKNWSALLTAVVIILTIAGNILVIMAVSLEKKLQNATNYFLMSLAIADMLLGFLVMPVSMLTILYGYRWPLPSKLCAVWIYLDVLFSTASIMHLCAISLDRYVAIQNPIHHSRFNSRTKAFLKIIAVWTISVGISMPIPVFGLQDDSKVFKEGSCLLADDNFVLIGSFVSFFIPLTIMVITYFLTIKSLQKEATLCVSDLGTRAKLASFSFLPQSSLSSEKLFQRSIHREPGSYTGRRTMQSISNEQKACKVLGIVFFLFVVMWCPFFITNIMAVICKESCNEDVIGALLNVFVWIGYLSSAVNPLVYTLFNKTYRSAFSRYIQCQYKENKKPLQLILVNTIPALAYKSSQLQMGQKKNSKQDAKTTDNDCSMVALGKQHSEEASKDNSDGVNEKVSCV
Procedure, shortened: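 CHO cells stably expressing human HTR2A were plated for 18 h at 37 C, then loaded with calcium dye for 1 h. Compounds were preincubated 5 min at room temperature before DOI (4 nM solution) was added. Kinetic fluorescence was read for 3 min.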

[12] = target: 5-hydroxytryptamine receptor 2A (Homo sapiens) (UniProt P28223); assay: 5-hydroxytryptamine receptor 2A (HTR2A) small molecule agonists, cell-based qHTS assay (AID 1963587); note: nearly all actives have a fitted effect of over 30% in size
Procedure, shortened: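 HTR2A-CHO cells, plated 18 h at 37 C/5% CO2, dye-loaded 1 h at 37 C; compounds in DMSO added by pin tool (agonist mode). Intracellular calcium flux read as kinetic fluorescence on FDSS over 2 min at 1 s intervals.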

[13] = target: Muscarinic acetylcholine receptor M1 (Homo sapiens) (UniProt P11229); assay: Cholinergic receptor muscarinic 1 (CHRM1) small molecule antagonists, cell-based qHTS assay (AID 1963588); note: nearly all actives have a fitted effect of over 40% in size
Chain of Muscarinic acetylcholine receptor M1 (Homo sapiens) (P11229 whole entry, looked up): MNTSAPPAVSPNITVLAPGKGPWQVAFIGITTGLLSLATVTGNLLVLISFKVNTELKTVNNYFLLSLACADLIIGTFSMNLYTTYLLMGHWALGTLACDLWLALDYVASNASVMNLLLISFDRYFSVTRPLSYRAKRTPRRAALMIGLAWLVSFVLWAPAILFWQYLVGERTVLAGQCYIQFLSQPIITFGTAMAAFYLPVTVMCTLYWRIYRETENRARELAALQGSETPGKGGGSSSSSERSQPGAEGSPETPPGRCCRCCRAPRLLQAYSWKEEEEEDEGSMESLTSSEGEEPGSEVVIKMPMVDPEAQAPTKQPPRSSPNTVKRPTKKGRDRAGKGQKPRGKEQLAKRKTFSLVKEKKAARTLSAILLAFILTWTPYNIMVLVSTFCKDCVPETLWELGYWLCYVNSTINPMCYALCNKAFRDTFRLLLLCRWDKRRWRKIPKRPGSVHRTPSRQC
Procedure, shortened: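 Compounds were tested at 15 concentrations in three independent runs. Dye-loaded CHRM1-CHO cells were exposed 5 min at room temperature before stimulation by acetylcholine added at 50nM. Intracellular calcium was read kinetically on FDSS for 3 min.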

[14] = target: Muscarinic acetylcholine receptor M1 (Homo sapiens) (UniProt P11229); assay: Cholinergic receptor muscarinic 1 (CHRM1) small molecule agonists, cell-based qHTS assay (AID 1963589); note: nearly all actives have a fitted effect of over 35% in size
Procedure, shortened: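 Fluorescent calcium dye reports M1 activation in stably transfected CHO cells. Compounds, 15 concentrations, added after 1 h dye loading at 37 C; kinetic reading at 1 sec intervals.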

[15] = cAMP Responsive Elements (CRE) small molecule agonists, cell-based qHTS assay (AID 1963590)
Procedure, shortened: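 Compound exposure lasted 3 h at 37 C/5% CO2 in CRE-bla HEK 293T cells grown in assay medium with 10% dialyzed FBS and 25 mM HEPES. Reporter signal came from LiveBLAzer B/G FRET substrate, 2 h, room temperature.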

[16] = cAMP Responsive Elements (CRE) small molecule antagonists, cell-based qHTS assay (AID 1963591; active = well fitted inhibition curve with a large enough effect in the signal ratio in the repeat runs, not every such curve was filed as active; the % refers to the signal ratio)
Procedure, shortened: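 Stimulation used NKH477 at a final 0.25 uM for 3 h in compound-treated CRE-bla HEK293T cells, seeded 18 h beforehand. Reporter activity was measured with LiveBLAzer B/G FRET substrate after 2 h at room temperature.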

[17] = target: Beta-2 adrenergic receptor (Homo sapiens) (UniProt P07550); assay: Adrenergic beta2 receptor (ADRB2) small molecule antagonists, cell-based qHTS assay (AID 1963592); note: series mostly up to about 92 µM; nearly all actives have a fitted effect of over 50% in size
Chain of Beta-2 adrenergic receptor (Homo sapiens) (P07550 whole entry, looked up): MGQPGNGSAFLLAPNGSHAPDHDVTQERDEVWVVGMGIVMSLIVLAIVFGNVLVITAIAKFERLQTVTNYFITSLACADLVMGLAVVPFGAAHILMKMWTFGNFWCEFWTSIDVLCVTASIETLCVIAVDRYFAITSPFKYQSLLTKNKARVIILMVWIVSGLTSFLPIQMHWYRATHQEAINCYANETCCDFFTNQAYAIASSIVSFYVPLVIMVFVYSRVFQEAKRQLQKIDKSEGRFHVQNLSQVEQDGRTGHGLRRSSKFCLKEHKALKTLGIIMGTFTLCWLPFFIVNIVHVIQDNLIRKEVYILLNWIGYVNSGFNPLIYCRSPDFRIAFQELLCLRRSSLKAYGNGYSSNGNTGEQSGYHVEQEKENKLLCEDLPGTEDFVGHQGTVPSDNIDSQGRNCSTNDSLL
Procedure, shortened: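 Assay format: CHO-ADRB2 cells, 18-20hr seeding at 37C/5% CO2, then compound plus 1nM isoproterenol agonist mix for 0.5hr RT. Homogeneous time-resolved fluorescence cAMP detection after 1hr, expressed as 665/615 nm ratio.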

[18] = target: Beta-2 adrenergic receptor (Homo sapiens) (UniProt P07550); assay: Adrenergic beta2 receptor (ADRB2) small molecule agonists, cell-based qHTS assay (AID 1963593);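 note: CHO cells stably overexpressing human ADRB2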
Procedure, shortened: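 CHO cells stably over-expressing ADRB2 were plated overnight at 37C, then dosed with compounds plus a stimulation mix containing 100uM IBMX and 25uM Ro-20-1724 for 0.5hr at room temperature. cAMP was measured by HTRF competition, 1hr.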

[19] = target: D(2) dopamine receptor (Homo sapiens) (UniProt P14416); assay: Dopamine D2 receptor (DRD2) small molecule agonists, cell-based qHTS assay (AID 1963594); note: nearly all actives have a fitted effect of over 35% in size
Chain of D(2) dopamine receptor (Homo sapiens) (P14416 whole entry, looked up): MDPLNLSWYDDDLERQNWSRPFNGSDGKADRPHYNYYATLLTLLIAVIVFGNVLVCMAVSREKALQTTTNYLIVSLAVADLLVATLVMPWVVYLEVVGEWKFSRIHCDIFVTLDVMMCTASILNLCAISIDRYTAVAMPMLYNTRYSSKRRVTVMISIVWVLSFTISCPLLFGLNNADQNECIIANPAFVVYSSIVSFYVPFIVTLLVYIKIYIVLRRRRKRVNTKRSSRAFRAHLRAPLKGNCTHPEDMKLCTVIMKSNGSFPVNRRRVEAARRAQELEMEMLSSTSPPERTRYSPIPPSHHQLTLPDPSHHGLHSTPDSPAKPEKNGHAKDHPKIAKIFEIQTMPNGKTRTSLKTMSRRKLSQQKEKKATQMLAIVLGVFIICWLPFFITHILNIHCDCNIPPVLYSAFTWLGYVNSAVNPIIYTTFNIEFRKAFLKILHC
Procedure, shortened: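 HEK293 cells stably expressing DRD2 were cultured 24 h at 37 C, then given Ro20-1724 (0.1 mM final) and compounds for 10 min at room temperature. NKH477 (200nM) was then added for 30 min. cAMP was read by HTRF.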

[20] = target: D(2) dopamine receptor (Homo sapiens) (UniProt P14416); assay: Dopamine D2 receptor (DRD2) small molecule antagonists, cell-based qHTS assay (AID 1963595; active = well fitted inhibition curve with a large enough effect in the signal ratio in the repeat runs, with a control signal flat; the % refers to the signal ratio)
Procedure, shortened: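 Antagonism was scored as restored cAMP in HEK293-DRD2 cells. These cells were stimulated with 200 nM NKH477 and 12 nM quinpirole for 30 min at room temperature, in the presence of 0.1 mM Ro20-1724.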

Compound | Potency [1] | Potency [2] | Potency [3] | Potency [4] | Potency [5] | Potency [6] | Potency [7] | Potency [8] | Potency [9] | Potency [10] | Potency [11] | Potency [12] | Potency [13] | Potency [14] | Potency [15] | Potency [16] | Potency [17] | Potency [18] | Potency [19] | Potency [20]
CCCc1cc(C(N)=S)ccn1 | inactive | inactive | inactive | inactive | inactive | inactive | inactive | inactive | inactive | inactive | inactive | inactive | inactive | inactive | inactive | inactive | inactive | inactive | inactive | –
C=C(C)C(=O)OCCCCCCCCCCCCC | inactive | inactive | inactive | inactive | inactive | inactive | inactive | inactive | inactive | inactive | inactive | inactive | inactive | inactive | inactive | inactive | inactive | – | inactive | –
COC(=O)c1ccc(C(=O)OC)cc1 | 2.47 µM (active) and inactive | inactive | inactive | inactive | inactive | inactive | inactive | inactive | inactive | inactive | inactive | inactive | inactive | inactive | – | inactive | inactive | – | inactive | inactive
SCCSCCS | inactive | inactive | inactive | inactive | inactive | inactive | inactive | inactive | inactive | inactive | inactive | inactive | inactive | inactive | inactive | – | inactive | inactive | inactive | inactive
NS(=O)(=O)c1cc2c(cc1Cl)NC(CC1CCCC1)NS2(=O)=O (centres undefined) | inactive | inactive | inactive | inactive | inactive | inactive | inactive | inactive | inactive | inactive | inactive | inactive | inactive | inactive | inactive | – | inactive | inactive | inactive | –
Cc1oc(C)c(C(=O)Nc2ccccc2)c1C | inactive | inactive | inactive | inactive | inactive | inactive | inactive | inactive | inactive | inactive | inactive | inactive | inactive | inactive | – | inactive | inactive | inactive | inactive | –
CN(C)C(=O)Oc1ccc[n+](C)c1 | inactive | inactive | inactive | inactive | inactive | inactive | inactive | inactive | inactive | inactive | inactive | inactive | inactive | inactive | inactive | inactive | inactive | inactive | inactive | –
